The record followed here is PubChem BioAssay (NCI).

Where “and” joins values, the source holds several entries; their conditions need not be identical. Equal entries are not always repeated. This is part of a sample that, as a whole, favours compounds with a hit. Of some 83,000 tested, about 20% had one in any assay.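 Compound tested at a single concentration for 48 hours in 96-well plates; a percent growth value below 10 was scored as active.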 Calls of active or inactive are those of the source.

Among the test systems are SK-MEL-2 melanoma; EKVX NSCLC; SN12C renal; UO-31 renal; TK-10 renal; ACHN renal; CAKI-1 renal; A498 renal; CCRF-CEM leukemia; MOLT-4 leukemia.
Holding throughout (assay): NCI-60 one-dose screen, 48 h (100 = growth as untreated, 0 = no growth, -100 = all killed)
What all share (settings): 10 µM unless noted

For `COc1cc(C2c3cc4c(cc3C(OC(=O)C[n+]3ccccc3)C3COC(=O)C23)OCO4)cc(OC)c1OC` (stereo not given), the growth was 33.5% (inactive) in the assay with SK-MEL-2 melanoma; 42.5% (inactive) in the assay with EKVX NSCLC; 12.4% (inactive) in the assay on SN12C renal; 39.4% (inactive) with UO-31 renal; 63.4% (inactive) in the assay on TK-10 renal; 20.9% (inactive) in the assay with ACHN renal. The growth was 18.1% (inactive) in the assay with CAKI-1 renal, -19.9% (active) in the assay on A498 renal, 12.9% (inactive) with CCRF-CEM leukemia and 15.5% (inactive) in the assay with MOLT-4 leukemia.

For the compound `N=C(N=C(N)N)N1CCOCC1`, the growth in the assay on SK-MEL-2 melanoma is 111% (inactive) and 99.2% (inactive); in the assay with EKVX NSCLC, 103% (inactive) and 105% (inactive); in the assay on SN12C renal, 99.4% (inactive) and 96.7% (inactive); with UO-31 renal it was 83.8% (inactive) and 85% (inactive); in the assay on TK-10 renal, 103% (inactive) and 97.9% (inactive); with ACHN renal it was 103% (inactive). Also, the growth in the assay on CAKI-1 renal is 94.8% (inactive) and 103% (inactive); with A498 renal it was 91.7% (inactive) and 102% (inactive); in the assay with CCRF-CEM leukemia, 107% (inactive) and 93.8% (inactive); in the assay on MOLT-4 leukemia, 105% (inactive) and 102% (inactive).

Take `OCc1ccccc1F`: the growth was 26.3% (inactive) in the assay with SK-MEL-2 melanoma; 110% (inactive) in the assay with EKVX NSCLC; 84.5% (inactive) with SN12C renal; 84.7% (inactive) in the assay with UO-31 renal; 107% (inactive) in the assay with TK-10 renal; 6.49% (active) in the assay on ACHN renal. Besides, the growth in the assay on CAKI-1 renal is 18.7% (inactive); with A498 renal, 98.5% (inactive); with CCRF-CEM leukemia, 83.9% (inactive); with MOLT-4 leukemia, 91.8% (inactive).

Consider `Cc1cc(O)c(C(C)C)cc1N=O`, for which the growth with SK-MEL-2 melanoma was 103% (inactive) and 111% (inactive); in the assay with EKVX NSCLC it was 101% (inactive) and 102% (inactive); with SN12C renal, 95.7% (inactive) and 105% (inactive); in the assay with UO-31 renal, 106% (inactive) and 92.5% (inactive); in the assay with TK-10 renal, 101% (inactive) and 99.7% (inactive); with ACHN renal, 95% (inactive) and 91.5% (inactive). For the same compound, the growth was 104% (inactive) and 107% (inactive) in the assay on CAKI-1 renal; 94.8% (inactive) and 95.5% (inactive) in the assay on A498 renal; 90.3% (inactive) with CCRF-CEM leukemia; 98.1% (inactive) in the assay with MOLT-4 leukemia.

In the case of `CC(C)(C)OC(=O)CC1(O)CCCCC1`, the growth was 107% (inactive) in the assay on SK-MEL-2 melanoma; 102% (inactive) in the assay on EKVX NSCLC; 100% (inactive) in the assay with SN12C renal; 101% (inactive) in the assay on UO-31 renal; 99.6% (inactive) with TK-10 renal; 105% (inactive) in the assay with ACHN renal. The growth in the assay on CAKI-1 renal was 100% (inactive); with A498 renal it was 84.6% (inactive); in the assay on CCRF-CEM leukemia it was 106% (inactive); with MOLT-4 leukemia it was 108% (inactive).

Take `N#CC1c2ccccc2C=CN1C(=O)c1ccccc1` (stereo not given): the growth with SK-MEL-2 melanoma was 109% (inactive); with EKVX NSCLC it was 106% (inactive) and 92.7% (inactive); in the assay on SN12C renal, 99.8% (inactive) and 94.3% (inactive); in the assay on UO-31 renal, 78.6% (inactive) and 97.8% (inactive); in the assay on TK-10 renal, 109% (inactive) and 115% (inactive); in the assay with ACHN renal, 94.6% (inactive) and 90% (inactive). The growth in the assay with CAKI-1 renal is 97.6% (inactive) and -6.46% (active); with A498 renal it was 98.9% (inactive) and 148% (inactive); with CCRF-CEM leukemia it was 88.2% (inactive) and 130% (inactive); with MOLT-4 leukemia it was 89.2% (inactive) and 125% (inactive).

On to `CC(=O)Oc1cc(C)c(OC(C)=O)c(C)c1C`, for which the growth in the assay with SK-MEL-2 melanoma is 102% (inactive); in the assay with EKVX NSCLC, 95.8% (inactive); with SN12C renal it was 98.9% (inactive); with UO-31 renal, 88.2% (inactive); in the assay with TK-10 renal, 124% (inactive); with ACHN renal, 100% (inactive). The growth in the assay with CAKI-1 renal is 77.4% (inactive); in the assay on A498 renal, 109% (inactive); in the assay on CCRF-CEM leukemia, 100% (inactive); with MOLT-4 leukemia it was 109% (inactive).

Consider `CC(C)=NOC(C)C(=O)O` (stereo not given), for which the growth with SK-MEL-2 melanoma is 107% (inactive); in the assay with EKVX NSCLC, 95.9% (inactive); with SN12C renal, 94.1% (inactive); with UO-31 renal, 97.5% (inactive); in the assay on TK-10 renal, 104% (inactive); in the assay on ACHN renal, 102% (inactive). The growth in the assay with CAKI-1 renal was 104% (inactive); with A498 renal, 89.2% (inactive); with CCRF-CEM leukemia it was 103% (inactive); in the assay with MOLT-4 leukemia, 105% (inactive).

`CS(=O)(=O)c1nsc(N)n1`: the growth is 96.3% (inactive) in the assay with SK-MEL-2 melanoma; 108% (inactive) in the assay on EKVX NSCLC; 101% (inactive) in the assay on SN12C renal; 91.4% (inactive) in the assay on UO-31 renal; 101% (inactive) in the assay on TK-10 renal; 107% (inactive) in the assay on ACHN renal. For the same compound, the growth in the assay with CAKI-1 renal was 103% (inactive); with A498 renal, 97.4% (inactive); with CCRF-CEM leukemia, 106% (inactive); in the assay on MOLT-4 leukemia it was 103% (inactive).

Take `CCC(C)(O)CCC(C)(O)CC` (stereo not given): the growth in the assay on SK-MEL-2 melanoma was 116% (inactive); in the assay on EKVX NSCLC, 99.4% (inactive); in the assay on SN12C renal, 108% (inactive); in the assay with UO-31 renal, 91% (inactive); with TK-10 renal, 103% (inactive); with ACHN renal, 111% (inactive). Besides, the growth in the assay with CAKI-1 renal is 101% (inactive); with A498 renal it was 114% (inactive); in the assay on CCRF-CEM leukemia it was 101% (inactive); in the assay with MOLT-4 leukemia, 102% (inactive).

For `COCCNC(C)=O`, the growth was 105% (inactive) in the assay with SK-MEL-2 melanoma; 105% (inactive) in the assay on EKVX NSCLC; 97.7% (inactive) with SN12C renal; 98.2% (inactive) with UO-31 renal; 102% (inactive) in the assay with TK-10 renal; 110% (inactive) in the assay with ACHN renal. In addition, the growth was 98.5% (inactive) in the assay with CAKI-1 renal, 89.6% (inactive) with A498 renal, 113% (inactive) in the assay with CCRF-CEM leukemia and 119% (inactive) in the assay with MOLT-4 leukemia.
